A number with no mark means an inactive call.
Tested on: gramicidin D channels in DC22:1PC lipid vesicles (bilayer-modifying potency)
Assay: initial Tl+ fluorescence quench rate relative to no-drug control (NormRate, gramicidin monomer-dimer shift) (ratio (fold of control)); higher = stronger bilayer-modifying effect (equilibrium shifted toward conducting dimers), active = 1.5 or more
Details: 10 µM; lipid concentration 50 µM; temperature: 25 °C
Description: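 Stopped-flow fluorescence quench assay: ANTS-loaded DC22:1PC large unilamellar vesicles doped with gramicidin D (1:2000), 50 µM lipid, equilibrated 10 min with 10 µM drug (0.1% DMSO), mixed with Tl+ quench buffer at 25°C. Initial quench rate (Tl+ influx) was fitted with a modified stretched exponential and normalised to the no-drug control rate (NormRate); duplicates from two independent LUV preparations (triplicates for 7 drugs).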

SMILES	initial Tl+ fluorescence quench rate
CCOC(=O)c1noc(N)c1-c1ccccc1	1.03
CCn1ncc2c(NC3CCOCC3)c(CNC(=O)c3ccnn3C)c(C)nc21	1.07
Clc1ccc(Cl)c(CO[C@H]2CCCC[C@@H]2n2ccnc2)c1	1.09
COc1ccc(-c2cnc3ccc(N4CCCC4)nn23)cc1OC	2.31 (active)
CC(C)n1ncc2c(C(=O)NC[C@H](c3cccs3)N3CCOCC3)cc(-c3ccccc3)nc21	2.74 (active)
COc1cc(C(F)(F)F)nc2ccc(C)c(N)c12	1.03
COc1cc(Br)cc2cc(C(=O)Nc3cccc(C(F)(F)F)c3)c(=O)oc12	1.05
O=C(C1CCN(c2nnc(-n3cccc3)s2)CC1)N1CCC(Cc2ccccc2)CC1	1.24
CCCn1c(NC(=O)c2ccc3ccccc3n2)nc2ccccc21	1.4
C[C@H](C(N)=O)N1CCCC[C@H]1c1ccc(OCc2cccc(F)c2)cc1	1.21
Cc1ccccc1C(=O)N1N=C(Nc2ccccc2)SC1(C)C	2.12 (active)
Cn1ncc2c(N3CCOCC3)nc(NCCc3c[nH]c4ccccc34)nc21	3.03 (active)
CCOC(=O)NC(=O)c1ccsc1NC(=O)c1nc2ccccc2s1	3.21 (active)
CC(C)c1ncc(-c2ccncc2)c([C@H]2CC[C@H](CNC(=O)c3cccnc3)CC2)n1	1.02
COc1ccc(N(CCc2cccc(C)n2)C(C)=O)cc1	1.04
CC[P](CC)(CC)=[Au][S][C@H]1O[C@@H](COC(C)=O)[C@H](OC(C)=O)[C@@H](OC(C)=O)[C@@H]1OC(C)=O	1.07
COc1cc(C2=NCCN2)cc2cc(-c3ccc(C4=NCCN4)cc3)oc12	1.1
c1ccc(Oc2ccc(-c3cc(N4CCOCC4)[nH]n3)cc2)cc1	2.4 (active)
CCN(CC)C(=O)N1CCN(C)CC1	1.1
CN1CCN(c2cc(-c3ccc(F)cc3)nc(-c3ccncc3)n2)CC1	1.18
O=C([C@@H](c1ccc(Cl)cc1)c1cccnc1)N1CCN(c2ccc(C(F)(F)F)cc2)CC1	10.5 (active)
CN(C(=O)c1cc2c(-c3cncnc3)cccc2[nH]1)c1ccccc1	1.12
Cc1ncc(-c2ccnc(Nc3ccc(S(C)(=O)=O)cc3)n2)n1C(C)C	1.03
CCc1ccc([C@@H]2C[C@H](C(F)(F)F)n3ncc(C(=O)NCc4ccc(OC)cc4)c3N2)cc1	4.55 (active)
CCN(CC)S(=O)(=O)c1ccc(Cl)c(C(=O)Nc2ccc3nc(C)sc3c2)c1	2.06 (active)

SMILES	initial Tl+ fluorescence quench rate
O=C(Nc1nc(-c2ccccn2)cs1)[C@H]1C[C@@H]1c1ccccc1F	1.41
N#Cc1nc(-c2ccccc2)oc1S(=O)(=O)c1ccc(Cl)cc1	1.12
CC(C)(C)OC(=O)N1CCN(c2cc(-c3ccc(Oc4ccccc4)cc3)n[nH]2)CC1	3.47 (active)
CCOc1ccccc1C(=O)Nc1cccc(-c2nc3ncccn3c2C)c1	1.48
Cc1[nH]c2ccccc2c1[C@@H](c1cccs1)N1CCN(C)CC1	1.44
Cc1cc(NC(=O)c2ccc(S(=O)(=O)N(Cc3ccccc3)C(C)C)cc2)no1	1.14
NC[C@@H](c1cccs1)S(=O)(=O)c1ccccc1	1.36
COc1ccc([C@H]2CC(c3cccs3)=NN2C(=O)c2ccco2)cc1OC	1.86 (active)
Cc1cccc(Cn2ccc(NC(=O)c3ccc4c(c3)OCO4)n2)c1	1.35
COc1ccc(N(CCc2cccc(C)n2)C(=O)C2CCCCC2)cc1	1.41
NS(=O)(=O)c1cccc(-c2ccc3ncc(N4CCOCC4)nc3c2)c1	1.41
O=C(c1[nH]nc2c1CCCC2)N1CCN(Cc2ccc3c(c2)OCO3)CC1	1.03
Cc1cnc(N2CCN[C@@H](Cc3ccccc3)C2)nc1Oc1ccc(-n2ccnc2)cc1	1.72 (active)
Cc1ccc2[nH]c3c(NCCN(C)C)ncnc3c2c1	1.05
CC(C)[C@@H](Oc1cccc2ccccc12)C(=O)O	1.1
OCCc1ccc(Nc2nccc(-c3nnc4ccccn34)n2)cc1	1.01
COc1cc(N[C@H](C)CCCN)c2ncccc2c1	1.02
O=C1[C@@H](Oc2ccccc2)[C@@H](c2ccc(Cl)cc2)N1CCn1cnc2c(NCc3ccccc3)ncnc21	2.02 (active)
COc1ccc(Oc2ccc([C@@H](C)N(C)c3ncc4c(N)nc(N)nc4n3)cc2)cc1	3.36 (active)
CCCCCCCCCCCCCCCCOP(=O)([O-])OCC[N+](C)(C)C	2.31 (active)
CC(C)(C)n1nc(Cc2cccc3ccccc23)c2c(N)ncnc21	2.86 (active)
N[C@H](CC(=O)c1ccc(Cl)cc1Cl)C(Cl)(Cl)Cl	1.12
COC(=O)c1c(NC(=O)c2c(F)c(F)c(F)c(F)c2F)sc2c1CCCCC2	1.72 (active)
COc1ccc(C2=NN(C3CCCCCC3)C(=O)[C@@H]3CC=CC[C@H]23)cc1OCCCCOc1ccc(-c2nn[nH]n2)cc1	8.03 (active)
COc1ccc(OC)c(NCc2ccc3nc(N)nc(N)c3c2Cl)c1	1.54 (active)

SMILES	initial Tl+ fluorescence quench rate
O=C(NC1CC1)c1ccc(N2CCC(Cc3ccccc3)CC2)nc1	1.43
CCc1nc2ccccc2n1C[C@H](O)COc1cc(C)ccc1Cl	2.91 (active)
COc1cccc(-c2cc3c(Nc4cccnc4)nccc3[nH]2)c1	1.5
CC(C)(C)CN1C(=O)C(c2ccccc2)(c2ccccc2)N=C1N	2.96 (active)
Cc1ccc(S(=O)(=O)n2cc(-c3ccnc(N)c3)c3cc(Br)cnc32)cc1	2.5 (active)
C[C@@H]1[C@H](O)[C@@H](C)/C=C/C=C/C=C/C=C/C=C/C=C/C=C/[C@H](O[C@@H]2O[C@H](C)[C@@H](O)[C@H](N)[C@@H]2O)C[C@@H]2O[C@](O)(C[C@@H](O)C[C@@H](O)[C@H](O)CC[C@@H](O)C[C@@H](O)CC(=O)O[C@H]1C)C[C@H](O)[C@H]2C(=O)O	1.03
O=C(c1ccco1)N(CCCn1ccnc1)c1nc2c(Cl)cccc2s1	1.24
CN1CCN(S(=O)(=O)c2ccc(-c3ccc4c(Nc5ccc6nn[nH]c6c5)ccnc4c3)cc2)CC1	1.28
CC[C@H](Sc1nc2ccccc2o1)C(=O)Nc1nnc(C)s1	1.3
COc1cccc(-n2nnnc2S(=O)(=O)Cc2ccccc2)c1	1.07
COc1cc(C2=NCCN2)ccc1-c1cn(-c2cccc(C3=NCCN3)c2)nn1	1.01
O=C(NC1CCCCC1)N1CCN(Cc2ccc3c(c2)OCO3)CC1	1.13
O=C1COCc2ccc(Br)cc2N1Cc1ccc(C(F)(F)F)cc1	1.55 (active)
COc1cccc(NC(=O)c2c(NC(=O)c3cccnc3)sc3c2CCC3)c1	1.55 (active)
O=C(Nc1ccccc1-c1nc2c(C(=O)O)cccc2o1)c1ccccc1	1.34
COc1ccc(C2=NCCN2)cc1-c1cn(-c2cccc(C3=NCCN3)c2)nn1	1.2
Cc1cccc(NC(=O)c2cc(S(=O)(=O)N(C)c3ccc(F)cc3)ccc2Cl)n1	1.5 (active)
Brc1cncc(-c2cc(NCCCn3ccnc3)nc(-c3ccccc3)n2)c1	2.73 (active)
COc1cc(CN2CCC3(C=Cc4ccccc43)CC2)cc2c1OCO2	2.43 (active)
COc1ccc(O[C@H](C)C(=O)Nc2ccc(Cl)cc2C)cc1	1.05
CCOc1ccc2cc(-c3nn(C(C)(C)C)c(N)c3C(N)=O)cnc2c1	1.21
CC(C)(C(=O)Nc1ccc(F)cc1)n1cc(-c2ccccc2F)cn1	1.42
Cc1nc2ccccn2c1C(=O)NCc1ccc(Cl)cc1	1.17
Nc1ncc(-c2ccc(C(F)(F)F)nc2)cc1-c1ccc(C(F)(F)F)nc1	1.08

— the supplement of paper PMC9948646
